Each structure is given as a SMILES string. Where “and” joins values, the source holds several entries; their conditions need not be identical. Equal entries are not always repeated. About 83,000 compounds went through this panel and 20% of them were active in at least one assay; those are over-represented in the sample as a whole.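 In brief: 96-well plates, 48 h treatment, single concentration, percent growth endpoint.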 Values without a mark were called inactive. Calls of active or inactive are those of the source. The calls were made as follows: active = growth percent below 10; inactive = the rest. *1 amine or outer side, *2 acyl side, *3 side chain or, on linkers, in order; H or OH if unused. Where a SMILES comes first, the peptide text is derived from it. Bridges are numbered along the chain shown (N, C = ends). Roman numbers before positions name the chains, in order. [ ]: non-standard residue; d: D form. Actinocin(1to9) = Cc1c2oc3c(C)ccc(C(=O)[*:2])c3nc-2c(C(=O)[*:1])c(N)c1=O; NMeV = CN[CH](C(=O)O)C(C)C; Sar = CNCC(=O)O

We go through 9 compounds from PubChem BioAssay (NCI).

Common to all, as to experiment: NCI-60 one-dose screen, 48 h (100 = growth as untreated, 0 = no growth, -100 = all killed)
For one assay, the system named is DU-145 prostate. The settings on record: 10 µM unless noted.
Another assay deals with K-562 leukemia. The settings on record: 10 µM unless noted.
In the next assay the test system is MALME-3M melanoma. The settings on record: 10 µM unless noted.
For the next assay, the system named is MDA-MB-231 breast. The note with it: 10 µM unless noted.
The test system of a further assay is RXF 393 renal. The note with it: 10 µM unless noted.
In a further assay the test system is SF-268 CNS. The note with it: 10 µM unless noted.
The subject of another assay is SF-295 CNS. The settings on record: 10 µM unless noted.
The subject of the next assay is SF-539 CNS. The settings on record: 10 µM unless noted.
The subject of a further assay is UACC-257 melanoma. The settings on record: 10 µM unless noted.
Another assay deals with M14 melanoma. The settings on record: 10 µM unless noted.
In another assay the test system is HCT-15 colon. The note with it: 10 µM unless noted.
Another assay concerns HT29 colon. The settings on record: 10 µM unless noted.
The subject of the next assay is SNB-75 CNS. The settings on record: 10 µM unless noted.
The subject of another assay is SNB-19 CNS. The settings on record: 10 µM unless noted.
A further assay deals with PC-3 prostate. The settings on record: 10 µM unless noted.
In the next assay the test system is UACC-62 melanoma.
For a further assay, the system named is LOX IMVI melanoma. The settings on record: 10 µM.
For the next assay, the system named is SK-MEL-28 melanoma. The settings on record: 10 µM unless noted.
The test system of a further assay is SK-MEL-5 melanoma. The settings on record: 10 µM unless noted.
In another assay the test system is U251 CNS. The note with it: 10 µM unless noted.

With `S=c1[nH]c2cc(Cl)ccc2s1`, the growth in the assay with DU-145 prostate was 104%; with K-562 leukemia, 111%; in the assay with MALME-3M melanoma, 102%; in the assay with MDA-MB-231 breast, 99.9%; in the assay with RXF 393 renal it was 121%; in the assay with SF-268 CNS it was 94.2%. In addition, the growth with SF-295 CNS is 103%; in the assay with SF-539 CNS, 100%; in the assay on UACC-257 melanoma, 108%; in the assay on M14 melanoma, 108%; in the assay on HCT-15 colon, 109%; in the assay on HT29 colon, 102%. The growth is 92.3% in the assay on SNB-75 CNS; 94% in the assay on SNB-19 CNS; 94.1% in the assay on PC-3 prostate; 88.4% with UACC-62 melanoma (10 µM unless noted); 97.6% in the assay on LOX IMVI melanoma; 110% in the assay with SK-MEL-28 melanoma.

Turning to `S=C=Nc1ccc(N2CCOCC2)cc1`, the growth is 108% with DU-145 prostate; 89.6% with K-562 leukemia; 82.3% in the assay with MALME-3M melanoma; 97.3% in the assay on MDA-MB-231 breast; 72.2% in the assay with RXF 393 renal; 99.9% in the assay with SF-268 CNS. Also, the growth in the assay on SF-295 CNS is 84.8%; with SF-539 CNS, 89.5%; in the assay with UACC-257 melanoma, 88.7%; in the assay on M14 melanoma it was 93%; with HCT-15 colon, 90.5%; in the assay with HT29 colon, 86.3%. For the same compound, the growth is 66.4% in the assay on SNB-75 CNS; 91.8% in the assay on SNB-19 CNS; 90.1% in the assay on PC-3 prostate; 98.2% in the assay on SK-MEL-5 melanoma; 82.1% in the assay with UACC-62 melanoma (10 µM unless noted); 92.4% in the assay on LOX IMVI melanoma. The growth in the assay on SK-MEL-28 melanoma was 92.5%.

Regarding `Nc1cc(-c2ccccc2)ccc1O`, the growth in the assay on DU-145 prostate is 103%; in the assay on K-562 leukemia, 59.2%; in the assay on MALME-3M melanoma it was 121%; with MDA-MB-231 breast, 82.7%; with RXF 393 renal, 30.3%; with SF-268 CNS it was 78.2%. For the same compound, the growth with SF-295 CNS is 134%; in the assay with SF-539 CNS, 105%; in the assay with UACC-257 melanoma, 120%; in the assay on M14 melanoma, 103%; in the assay with HCT-15 colon it was 93.3%; with SNB-75 CNS, 105%. Also, the growth with SNB-19 CNS is 98.5%; in the assay on U251 CNS, 101%; in the assay on SK-MEL-5 melanoma, 118%; in the assay with UACC-62 melanoma (10 µM unless noted), 88%; in the assay with LOX IMVI melanoma, 90%; in the assay with SK-MEL-28 melanoma, 93.3%.

Consider `CC(C)=CCCC(C)C1=C(O)C(=O)C(C)=CC1=O` (stereo not drawn), for which the growth is 99.6% in the assay on DU-145 prostate; -45.3% (active) in the assay on K-562 leukemia; 69.3% with MALME-3M melanoma; 40.5% with MDA-MB-231 breast; 58.5% in the assay with RXF 393 renal; 93.7% with SF-268 CNS. In addition, the growth is 120% in the assay on SF-295 CNS; 96.3% in the assay with SF-539 CNS; 120% in the assay on UACC-257 melanoma; 1.72% (active) with HCT-15 colon; 83.6% in the assay on HT29 colon; 113% in the assay on SNB-75 CNS. Also, the growth in the assay on SNB-19 CNS was 98.7%; with U251 CNS, 81.3%; in the assay on PC-3 prostate it was 90.8%; in the assay with SK-MEL-5 melanoma, 88.7%; in the assay with UACC-62 melanoma (10 µM), 103%; with UACC-62 melanoma (100 µM), -98.4% (active) and -93.3% (active). Moreover, the growth in the assay with LOX IMVI melanoma was 59.1%.

On to `CCC(C)C1NC(=O)C(NC(=O)c2c3nc4c(C(=O)NC5C(=O)NC(C(C)CC)C(=O)N6CCCC6C(=O)N(C)CC(=O)N(C)C(C(C)C)C(=O)OC5C)ccc(C)c4oc-3c(C)c(=O)c2N)C(C)OC(=O)C(C(C)C)N(C)C(=O)CN(C)C(=O)C2CCCN2C1=O` (stereo not drawn) (I: TIP[Sar][NMeV] / II: TIP[Sar][NMeV]; ester I:1-I:C, II:1-II:C; linker I:N-II:N via Actinocin(1to9); configuration not given here), for which the growth in the assay with DU-145 prostate is 15.5%; in the assay on K-562 leukemia, 1.13% (active); with MALME-3M melanoma, -74.1% (active); in the assay with MDA-MB-231 breast, -12.7% (active); in the assay on RXF 393 renal, 1.32% (active); in the assay with SF-268 CNS, -11.7% (active). Moreover, the growth was -11.3% (active) in the assay with SF-295 CNS; -36.9% (active) in the assay with SF-539 CNS; -8.32% (active) with UACC-257 melanoma; -95.6% (active) in the assay on M14 melanoma; 2.48% (active) with HCT-15 colon; 0.216% (active) with HT29 colon. Moreover, the growth is -87.2% (active) with SNB-75 CNS; 4.27% (active) in the assay with SNB-19 CNS; -3.84% (active) in the assay on PC-3 prostate; -67.8% (active) in the assay with UACC-62 melanoma (10 µM unless noted); 0.241% (active) in the assay with LOX IMVI melanoma.

For `Cc1ccc(/C=C2\CNC/C(=C\c3ccc(C)cc3)C2=O)cc1`, the growth with DU-145 prostate is -87.5% (active); in the assay on K-562 leukemia it was -28.5% (active); in the assay on MALME-3M melanoma it was 29.4%; in the assay on MDA-MB-231 breast it was -15.9% (active); in the assay with RXF 393 renal it was -57.4% (active); with SF-268 CNS it was -8.61% (active). The growth in the assay on SF-295 CNS was -5.11% (active); with SF-539 CNS, -64.5% (active); with UACC-257 melanoma it was -21.1% (active); with HCT-15 colon, -33.8% (active); in the assay on HT29 colon it was -35.8% (active); with SNB-75 CNS, 29%. Further, the growth in the assay on SNB-19 CNS is -52.6% (active); in the assay with U251 CNS, -63.4% (active); in the assay with PC-3 prostate, 6.55% (active); in the assay on SK-MEL-5 melanoma it was -96.7% (active); with UACC-62 melanoma (10 µM unless noted) it was -89% (active); in the assay on LOX IMVI melanoma, -69.2% (active).

Take `S=C(S)OCN1CCOCC1`: the growth with DU-145 prostate is 86%; in the assay with K-562 leukemia, 77.3%; in the assay on MALME-3M melanoma it was 87.5%; in the assay with MDA-MB-231 breast, 116%; with RXF 393 renal, 107%; in the assay on SF-268 CNS, 97.9%. For the same compound, the growth is 95.6% in the assay on SF-295 CNS; 101% in the assay with SF-539 CNS; 42.6% in the assay with UACC-257 melanoma; 77.4% in the assay with M14 melanoma; 91.3% with HCT-15 colon; 19.7% in the assay with HT29 colon. Also, the growth is 103% with SNB-19 CNS; 40.9% in the assay on U251 CNS; 89.6% in the assay with PC-3 prostate; 101% in the assay with SK-MEL-5 melanoma; 98.8% in the assay with UACC-62 melanoma (10 µM unless noted); 63.4% in the assay with LOX IMVI melanoma.

For `O=C(OC12CC3CC(CC(C3)C1)C2)c1ccc(NCc2cc(O)ccc2O)cc1`, the growth is 19.9% in the assay on DU-145 prostate; -49.3% (active) in the assay with K-562 leukemia; -93.5% (active) in the assay with MALME-3M melanoma; -39.8% (active) in the assay on MDA-MB-231 breast; -60.8% (active) in the assay with RXF 393 renal; -6.88% (active) in the assay with SF-268 CNS. Besides, the growth was -14.7% (active) in the assay with SF-295 CNS; -95.6% (active) in the assay with SF-539 CNS; 5.57% (active) in the assay on UACC-257 melanoma; -41.9% (active) in the assay with HCT-15 colon; -19% (active) with HT29 colon; -39.5% (active) in the assay with SNB-75 CNS. The growth was 5.17% (active) in the assay with SNB-19 CNS; -64.5% (active) with U251 CNS; -16.5% (active) with PC-3 prostate; -95.9% (active) in the assay on SK-MEL-5 melanoma; -73.4% (active) in the assay on UACC-62 melanoma (10 µM unless noted); -68.7% (active) in the assay on LOX IMVI melanoma.

Regarding `CCNc1nnnn1CC`, the growth in the assay with DU-145 prostate is 109%; with K-562 leukemia, 109%; in the assay with MALME-3M melanoma, 116%; in the assay with MDA-MB-231 breast it was 103%; with RXF 393 renal it was 106%; with SF-268 CNS, 106%. The growth in the assay on SF-295 CNS was 103%; in the assay with SF-539 CNS it was 103%; in the assay on UACC-257 melanoma, 116%; with M14 melanoma, 104%; with HCT-15 colon, 99.7%; in the assay with HT29 colon, 109%. Moreover, the growth is 90.4% in the assay on SNB-75 CNS; 106% with U251 CNS; 97.3% in the assay with PC-3 prostate; 106% in the assay on UACC-62 melanoma (10 µM unless noted); 98.7% with LOX IMVI melanoma; 113% in the assay with SK-MEL-28 melanoma.
